Bioassay records as filed in PubChem.
Most compounds without a hit are left out; they make up all but 4.9% or so of the library.
PP5 primary: PP5 phosphatase inhibitors, primary screen, biochemical, fluorescence; Serine/threonine-protein phosphatase 5 (Homo sapiens), P53041; purified PP5c, OMFP substrate fluorescence; inhibition, % at 6.7 µM; actives 0.18% (n = 320,000); AID 1987, 2009;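 active = inhibition above the campaign's mean inhibition across all tested compounds plus 3 SD, cut at about 9.5% in these data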
PP1 counter: PP1-alpha phosphatase inhibitors, primary screen, counter-screen for PP5 inhibitor project, biochemical, fluorescence, OMFP substrate, single point; Serine/threonine-protein phosphatase PP1-alpha catalytic subunit (Homo sapiens), P62136; purified PP1alpha; inhibition, % at 6.7 µM; actives 0.9% (n = 320,000); AID 2235, 2010;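 active = inhibition above the mean inhibition of all tested compounds plus 3 SD, computed separately for each screening campaign, cut at about 15% in these data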
Target sequence (P62136 whole entry, looked up): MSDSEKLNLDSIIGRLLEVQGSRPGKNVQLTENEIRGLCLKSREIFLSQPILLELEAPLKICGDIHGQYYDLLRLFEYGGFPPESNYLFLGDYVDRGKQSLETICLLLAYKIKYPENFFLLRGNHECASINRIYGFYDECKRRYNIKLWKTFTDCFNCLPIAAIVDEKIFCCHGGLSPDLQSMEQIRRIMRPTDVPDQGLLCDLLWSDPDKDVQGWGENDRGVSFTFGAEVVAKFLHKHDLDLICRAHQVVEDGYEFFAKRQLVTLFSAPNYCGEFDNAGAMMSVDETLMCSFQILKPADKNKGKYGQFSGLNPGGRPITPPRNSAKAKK
CSC inhib: cancer stem cell viability inhibitors, primary screen, luminescence | cancer stem cell-like cells viability | inhibition, % at 7.5 µM | actives 1.1% (n = 300,000) | AID 2717, 2010; in the data active = inhibition above about 75%; tested in HMLE shEcad cells
Beta apoptosis: inhibitors of cytokine-induced beta cell apoptosis, primary screen, luminescence. actives 0.8% (n = 300,000). INS-1E cytokine-induced death, ATP luminescence, 48 h; percent of positive-control rescue, neutral wells zero. protection from apoptosis, % (no concentration beside the values). AID 435005, 2010;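 active = Every replicate reaches about 75%, or at least half do and their mean reaches it too, limit read from the data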;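 note: higher means more ATP so stronger rescue from cytokine killing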
Mdm2-MdmX inh: inhibitors of human Mdm2-MdmX association, primary screen, cell-based, luminescence, split luciferase, SaOS-2, uHTS; Protein Mdm4 (Homo sapiens) + E3 ubiquitin-protein ligase Mdm2 (Homo sapiens), …; SaOS-2 split-luciferase Mdm2/MdmX complementation; inhibition, % at 8 µM; actives 3% (n = 330,000);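 active = inhibition of at least 50% at 8 µM in the primary screen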
Calb FLC: C. albicans growth inhibition with fluconazole, primary screen, CaCi-2 strain, Alamar Blue fluorescence. C. albicans CaCi-2 (fluconazole-resistant clinical isolate) + fluconazole, 48 h. growth inhibition, % (no concentration beside the values). actives 0.57% (n = 300,000). AID 1979, 2009;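 active = growth inhibition above about 58% in most replicates, limit read from the data, passing the limit was not always enough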;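 note: all wells also contain fluconazole at 8 µg/ml as a sub-toxic cotreatment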
A number is an active result; - = inactive; ? = inconclusive; . = no result given.

SMILES	PP5 primary	PP1 counter	CSC inhib	Beta apoptosis	Mdm2-MdmX inh	Calb FLC
O=C(O)c1ccc(/C=C/c2ccc3cccc(O)c3n2)cc1	.	.	.	.	-	-
CC(C)(C)c1ccc(-c2nc(NCc3cccnc3)c3ccccc3n2)cc1	-	-	133	-	-	-
CCNC(=S)NNC(=O)c1nn(C)c(C)c1Cl	-	-	-	-	-	119
CCOC(=O)C1(Cc2ccccc2)CCN(Cc2ccc3cc(NC(C)=O)ccc3n2)CC1	-	-	-	-	-	-
CC(C)Oc1cccc(C(=O)NC(=S)Nc2ccccc2N2CCOCC2)c1	-	-	121.2	-	-	-
COC(=O)C1C(=O)C2=C(CC1C)NC(=O)CC2c1cccc(C)c1 (configuration not stated)	-	-	101.0	-	-	-
COc1ccc2sc(-c3ccc(SC)cc3)c(C#CC(C)(C)O)c2c1	-	-	105	-	-	.
O=C(Nc1cccc(NC(=O)c2ccc([N+](=O)[O-])o2)c1)c1ccco1	-	-	87	-	-	-
CCOC(=O)c1cnc2ccc(C)cc2c1Sc1ccccc1C(=O)OC	-	-	-	-	-	-
O=C1CC(c2ccco2)Cc2nc(N3CCc4ccccc4C3)ncc21 (configuration not stated)	-	17	-	-	-	-
O=C1Nc2cc(C(=O)N3CCc4ccccc4C3)ccc2S/C1=C\c1ccccc1	-	-	118	-	-	-
CCc1c(C(=O)NCCc2cccc(C)c2)[nH]c(C)c1C(C)=O	-	-	-	-	-	-
N/C(Cc1nc(-c2ccc(Br)cc2)cs1)=N\O	-	-	-	-	-	99
COc1ccccc1/C=N/NC(=O)c1ccc(CN2C(=O)c3cccc4cccc2c34)cc1	-	16	-	-	-	-
O=C(/C=C/c1ccccc1)c1ccc2c(c1)OCCCCO2	-	-	-	-	-	-
O=C(N/N=C/c1cn(-c2ccccc2)nc1-c1cccnc1)c1ccc(F)cc1	-	-	-	-	-	-
CCCCn1c(=O)nc2n(-c3ccc(Cl)cc3)c3ccccc3cc-2c1=O	-	-	-	-	-	-
CC(C(Sc1ccccc1N)c1ccccc1)[N+](=O)[O-] (configuration not stated)	-	-	93.8	-	-	-
COc1ccc(OC)c(C2C(C(=O)c3cc4ccccc4o3)=C(O)C(=O)N2c2cc(C)on2)c1 (configuration not stated)	-	20.6	-	-	-	?
N#Cc1c(N)sc(=S)c2c1CCN(Cc1ccccc1)C2	-	20	.	.	-	.
NC(=O)C1CCN(C2=C(Cl)C(=O)c3ccccc3C2=O)CC1	-	-	85	-	-	-
O=c1c2ccc(Cl)cc2nc(-c2ccc([N+](=O)[O-])cc2)n1O	-	-	-	-	-	87
Cc1ccc(C(=O)NC(=S)NNC(=O)c2ccccc2[N+](=O)[O-])cc1	-	-	-	-	-	114
Cc1ccc(C2CC(c3ccc(Cl)cc3)n3nc(N)nc3N2)cc1 (configuration not stated)	-	-	-	-	-	-
O=Cc1ccccc1OCCOc1ccc([N+](=O)[O-])cc1	-	-	-	-	-	-
SMILES	PP5 primary	PP1 counter	CSC inhib	Beta apoptosis	Mdm2-MdmX inh	Calb FLC
CC(C)(C)C(=O)NC(=S)NNC(=O)C(c1ccccc1)c1ccccc1	-	-	-	-	-	82
CCCCc1ccc(N=N/C(C(=O)Nc2ccc(NC(C)=O)cc2OC)=C(/C)O)cc1	-	-	80	-	-	-
O=C(Nc1ccc(O)cc1)c1ccc(NC(=O)c2cccs2)cc1	-	-	85	-	-	-
COc1ccc(N2CC(NS(=O)(=O)c3cccs3)CC2=O)cc1OC (configuration not stated)	-	-	-	-	-	-
O=c1ccc(N=Nc2ccccc2)ccc1O	-	-	-	-	.	101
O=S(=O)(Nc1nc2ccccc2s1)c1ccc(Cl)s1	-	-	-	81	-	-
COc1ccccc1NC(=O)NNC(=O)c1cc2ccccc2cc1O	-	-	-	-	-	86
O=C(c1ccccc1F)N(NC(=O)C(O)(c1ccccc1)c1ccccc1)c1ccccc1	-	17	-	-	-	-
Cc1cc(C2=NNC(=NCCc3ccccc3)SC2)c(C)n1-c1c(C)n(C)n(-c2ccccc2)c1=O	-	19	-	-	-	-
COCCNC(=O)c1cc(C(=O)CC(C)C)c[nH]1	-	-	.	-	-	-
Cc1ccsc1CNC12CC3CC(CC(C3)C1)C2	-	-	-	-	-	-
O=C(CC1NCCNC1=O)Nc1ccc(Cl)c(Cl)c1 (configuration not stated)	-	-	-	-	-	-
O=C(N/N=C/c1ccc(Cl)cc1)c1ccc2c(c1)OCO2	-	-	-	-	-	-
Cc1cccc(C)c1OCC(O)CN1CCC(CN2C(=O)c3cccc4cccc(c34)C2=O)CC1 (configuration not stated)	-	-	-	-	-	-
CC1CCC(NC(=O)COC(=O)CNC(=O)c2ccc3ccccc3c2)CC1 (configuration not stated)	-	-	-	-	-	.
COc1ccc(/C(O)=C2/C(=O)C(=O)N(c3ncccn3)C2c2ccc(F)cc2)cc1 (configuration not stated)	-	-	.	.	-	-
Cc1[nH]n(-c2ccccc2)c(=O)c1/C=N\NC(=O)C1COc2ccccc2O1 (configuration not stated)	-	-	-	78	-	-
CCCC[n+]1ccn(-c2nc3ccccc3nc2[N-]S(=O)(=O)c2ccc(Cl)cc2)c1	-	-	-	-	-	-
O=C(Nc1ccccc1Cl)C1CCN(S(=O)(=O)c2cccc3nonc23)CC1	-	-	-	-	-	-
Cc1cccc(CN2C(=O)c3ccccc3Sc3ccc(C(=O)NCCCN4CCOCC4)cc32)c1	-	-	-	-	-	-
COc1ccc(C(=O)NCCCN2CCOCC2)cc1OC	-	-	-	-	-	-
O=C1c2ccccc2C(O)(c2ccccc2)N1c1ccncc1 (configuration not stated)	-	15.7	-	-	-	-
O=C1CSc2ccc(C(=O)Nc3cccc(S(=O)(=O)Nc4ccc(Br)cc4)c3)cc2N1	-	-	87.3	-	-	-
CCSc1ccc(-c2nn(-c3ccccc3)cc2/C=C(/C#N)C(=O)NCCCOC)cc1	-	-	-	-	.	.
COc1ccc(NS(=O)(=O)c2ccc(N3CC(O)=C(c4ccccc4)C3=N)cc2)cc1	-	-	-	-	-	-
COc1ccc(OCC(=O)N2CCC(n3nccc3NC(=O)C3CC3)CC2)cc1	-	-	-	-	-	-
Cc1oc(CC(C)C)cc1C(=O)Nc1cccc2ccccc12	-	-	80	-	-	-
